38 molecules from PubChem BioAssay (NCI) can be followed below.

Values joined by “and” are separate entries in the source; they are usually repeats but may differ in a detail not shown here. Identical values can stand only once. Compounds without any hit were thinned out: in the full panel of roughly 83,000, 20% have a hit.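 Activity criterion: percent growth below 10, measured after cells in 96-well plates were exposed to a single compound concentration for 48 hours.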 Active and inactive are the calls of the source.

The test system of one experiment is HCT-116 colon. The experiment in a line: NCI-60 one-dose screen, 48 h (100 = growth as untreated, 0 = no growth, -100 = all killed). The settings on record: 10 µM. How it is done:
Growth inhibition of the HCT-116 human tumor cell line is measured as a screen for anti-cancer activity. Cells are grown in 96 well plates and exposed to the test compound for 48 hours. Compounds are tested at a single concentration, which is 10^-5 M for most compounds. The reported endpoint is percent growth (GI% or GIPRCNT), where numbers from 0 - 100% represent growth inhibition, and numbers from -100% - 0 represent cell death. For example, a value of 40 represents 60% growth inhibition. A value of 0 means no net growth occurred over the course of the experiment. A value of -40 indicates 40% of cells at the beginning of the experiment died by the end of the experiment. A value of -100 means all cells are dead at the end of the experiment.
NCI-60 Human Tumor Cell Lines Screen was performed using the standard one-dose NCI protocol, which is described in more detail at https://dtp.cancer.gov/discovery_development/nci-60/default.htm.
Compounds with GIPRCNT values below 10 were considered active. Activity score was based on GIPRCNT using the following formula: […]
Score is 0 for GIPRCNT values of 100 or above, 50 for GIPRCNT values of 0, and 100 for GIPRCNT values of -100.
Regarding `O=c1ccn2c(n1)OC1CC2OC1COC(c1ccccc1)(c1ccccc1)c1ccccc1` (stereo not given), the growth is 101% (inactive). Still for that read-out and setting: under `CS/C(=C\c1ccc(C(=O)c2ccc(C)cc2)n1C)S(C)=O` (stereo not given) stands 97.1% (inactive).

Still in this experiment, the particulars now being: 10 µM unless noted.
As to `CC(C)(C)C1CCC(=NO)CC1` (stereo not given), the growth was 96.8% (inactive). The same measure, in the same setting: in the case of `Nc1ccccc1SC(CC(=O)c1ccccc1)c1cccc([N+](=O)[O-])c1` (stereo not given) it was -71.2% (active) and -58.6% (active). For `CCOC(=O)C1=C(C)NC(C)=C(C(=O)OCC)C1`, the growth is 140% (inactive) and 87.3% (inactive). Still for that read-out and setting: under `CCOC(=N)c1ccc(C(=N)OCC)cc1` stands 96% (inactive); under `COCCNC(C)=O`, 105% (inactive); under `CCCCC/C(C)=N\NC(N)=S`, 11.7% (inactive). For `O=c1[nH]nnc2cc(Cl)ccc12`, the growth was 104% (inactive) and 103% (inactive). Same read-out and setting: under `OC1CCCN(Cc2ccccc2)C1` (stereo not given) stands 103% (inactive); under `CCOP(C)(=O)/C(Cc1ccc(OC)c(OC)c1)=N\O` (stereo not given), 103% (inactive). Same read-out and setting: under `COc1ccc(/C=N/NC(N)=S)cc1` stands 89.3% (inactive); under `COc1cc2oc3cc(=O)cc4oc(-c5ccccc5)cc(c2c2c1CCC(c1ccccc1)O2)c43` (stereo not given), 59.7% (inactive); under `COc1ccc(/C=C/C(=O)O)cc1OC`, 99.5% (inactive) and 105% (inactive). The same measure, in the same setting: under `O=[N+]([O-])c1ccc(NC2CCCCC2)nc1` stands 108% (inactive) and 101% (inactive). As to `N#CC1c2ccccc2C=CN1C(=O)c1ccccc1` (stereo not given), the growth was 107% (inactive) and 92% (inactive). As for `O=C(N=C1C(=O)C2(CCCCC2)C2(N=C(c3ccccc3)OC2=O)C12CCCCC2)c1ccccc1` (stereo not given), the growth was 39.5% (inactive). On the same count and under the same terms, under `CCOP(=O)(OCC)/C(C#N)=C/c1c(C)[nH]c2ccccc12` stands 101% (inactive).

On to `COCCCNC1=C(C#N)C(=O)NC(c2cccs2)S1` (stereo not given), for which the growth is 103% (inactive). Still for that read-out and setting: under `O=c1[nH]c(=O)c2[nH]c(=O)[nH]c2[nH]1` stands 94.6% (inactive). Still for that read-out and setting: under `CC(=O)Nc1ccc2oc(=O)ccc2c1` stands 86.5% (inactive); under `O=C(O)/C=C/C=C/c1ccccc1`, 101% (inactive) and 96% (inactive). On to `OCCSc1ccc(Cl)cc1`, for which the growth is 110% (inactive) and 94.4% (inactive). As to `CCc1ccccc1-n1[nH]c(C)c(C=N)c1=O`, the growth is 120% (inactive). With `Cc1cc(-c2ccc(N=Nc3c(C)nn(-c4ccc(S(=O)(=O)O)cc4)c3O)c(C)c2)ccc1N=Nc1ccc(O)c(C(=O)O)c1`, the growth was 99.8% (inactive). Still for that read-out and setting: in the case of `C=CCN1C(=O)c2ccccc2C1=O` it was 99.2% (inactive).

As for `O=C(O)Cc1cc(=O)[nH]n(-c2ccccc2)c1=O`, the growth is 101% (inactive).

Regarding `COc1ccc(/C=N/Nc2nc3ccccc3s2)cc1`, the growth was 83.3% (inactive).

In the case of `CS(=O)(=O)OCC1NC(=O)C(COS(C)(=O)=O)NC1=O` (stereo not given), the growth was 93.7% (inactive) and 93.8% (inactive). Still for that read-out and setting: in the case of `COc1ccc(CCN=Cc2ccc(Cl)cc2)cc1OC` it was 104% (inactive). Consider `Cc1cc(Cl)nc(Nc2ccccc2)n1`, for which the growth is 93.1% (inactive).

`CNc1ccc(Cl)cc1S(=O)(=O)c1ccccc1[N+](=O)[O-]`: the growth was 107% (inactive) and 90.2% (inactive). The same measure, in the same setting: in the case of `O=C(O)C#Cc1ccc(Cl)cc1` it was 102% (inactive). `CN(C)C(=S)N(C)C`: the growth was 99.3% (inactive).

Regarding `O=C(c1ccc(Cl)cc1)C1C(c2ccccc2)C1[N+](=O)[O-]` (stereo not given), the growth was 106% (inactive). The same measure, in the same setting: under `C(=N\OCCc1ccccc1)/c1ccccn1` stands 112% (inactive) and 102% (inactive). Regarding `COc1ccc2nccc(Cl)c2c1`, the growth was 103% (inactive).

Regarding `O=c1[nH]c(=O)n(C2OC(CO)C(O)C2O)cc1I` (stereo not given), the growth was 109% (inactive) and 95.8% (inactive).

Still in this experiment, the particulars now being: 100 µM.
As to `O=c1ccn2c(n1)OC1CC2OC1COC(c1ccccc1)(c1ccccc1)c1ccccc1` (stereo not given), the growth is 40.1% (inactive). For `CS/C(=C\c1ccc(C(=O)c2ccc(C)cc2)n1C)S(C)=O` (stereo not given), the growth was 70.9% (inactive).
